Sampled rows, rich in hits. Any-hit rate of the full collection: about 8.9%.
DRD3 agonist = qHTS of D3 Dopamine Receptor Agonist: qHTS. D3R DiscoveRx beta-arrestin cells, luminescence, 90 min. actives 0.58% (n = 410,000). max activation, %; in the data active = max activation above about 30%; note: 0% is about no effect
Target sequence (P35462 whole entry, looked up): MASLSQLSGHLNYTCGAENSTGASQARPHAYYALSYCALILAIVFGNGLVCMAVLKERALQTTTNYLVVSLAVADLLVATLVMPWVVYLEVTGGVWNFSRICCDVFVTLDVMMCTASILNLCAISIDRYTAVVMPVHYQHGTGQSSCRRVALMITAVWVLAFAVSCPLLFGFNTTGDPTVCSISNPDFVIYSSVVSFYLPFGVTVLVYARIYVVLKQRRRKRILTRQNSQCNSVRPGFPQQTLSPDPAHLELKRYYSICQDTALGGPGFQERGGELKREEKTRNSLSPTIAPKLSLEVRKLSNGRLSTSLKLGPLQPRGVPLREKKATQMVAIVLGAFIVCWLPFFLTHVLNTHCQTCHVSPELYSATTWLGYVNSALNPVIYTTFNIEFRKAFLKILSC
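Cells at 1500/well, incubated overnight, then treated with pinned compounds (dopamine as control) for 90 min at 37 degrees C. DiscoveRx reagent added for 30 - 60 minutes at room temperature; luminescence read.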
MCF10A rereplic = A quantitative high throughput screen for small molecules that induce DNA re-replication in MCF 10a normal breast cells; Potency, µM (doses to about 46.1 µM), for inactives: at the top dose activity, positive = re-replication, usual class: activators; actives 2.9% (n = 350,000); MCF 10A DNA re-replication, Hoechst nuclear intensity, 48 h; note: potency is the fitted concentration of half-maximal effect; % of control where 0% means no effect; nearly all actives have a fitted effect of over 50% in size
KB-V1 MDR tox = qHTS assay for MDR1-selective chemotherapeutics: Primary screen using the drug-selected MDR subline cells KB-V1 | KB-V1 MDR cells viability, CellTiter-Glo, 72 h | Potency, µM (top dose mostly 46.1 µM), actives largely listed as cytotoxic | actives 3.4% (n = 400,000) | AID 1347076, 2019; note: potency is the fitted concentration of half-maximal effect; % is set by controls: 0 for no effect and ±100 for the full control effect; nearly all actives have a fitted effect of over 60% in size
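KB-V1, DMEM (no phenol red) + 10% FBS; cpd pin-transferred, titration series; 72 h, 37 degrees C; CellTiter-Glo, luminescence. Data normalized, curve-fit.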
DRD3 antagonist = qHTS of D3 Dopamine Receptor Antagonist: qHTS | D3R cells, DiscoveRx beta-arrestin luminescence, antagonist mode; active compounds read low | actives 2.5% (n = 360,000) | D(3) dopamine receptor (Homo sapiens), P35462 | max response, negative = inhibition, %; in the data active = max response below about -50%; inconclusive = no clear call, values can overlap the other calls; note: % is set by controls: 0 for no effect and ±100 for the full control effect
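Cells expressing the human receptor were seeded at 1500 cells/well, incubated overnight at 37 degrees C in 5% CO2, then exposed to library compounds with dopamine controls for 90 minutes at 37 degrees C before luminescent detection.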
KB-3-1 tox = qHTS assay for MDR1-selective chemotherapeutics: Primary screen using the parental adenocarcinoma cell KB-3-1; KB-3-1 viability, CellTiter-Glo ATP luminescence, 72 h; actives 1.4% (n = 400,000); Potency, µM (doses to about 46.1 µM), hits mostly cytotoxic; note: potency is the fitted concentration of half-maximal effect; % is set by controls: 0 for no effect and ±100 for the full control effect; nearly all actives have a fitted effect of over 60% in size
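Parental KB-3-1 adenocarcinoma cells in phenol-red-free DMEM with 10% FBS were pin-treated with compounds at several concentrations, incubated 72 h at 37 °C, and viability read by CellTiter-Glo luminescence; concentration-effect curves were fitted after normalization.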
SW480 rerep = A quantitative high throughput screen for small molecules that induce DNA re-replication in SW480 colon adenocarcinoma cells; Potency, µM (titrated, usually from 46.1 µM), for the others: at the top dose re-replication activation, actives largely listed as activators; SW480 DNA re-replication, Hoechst DNA content imaging, 48 h; actives 1.8% (n = 340,000); note: potency is the fitted concentration of half-maximal effect; % of control where 0% means no effect; nearly all actives have a fitted effect of over 55% in size
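First, 250 cells per well were seeded. Next, compound or vehicle (23 nL) was pinned in, plates sat 48 hr at 37 C. Finally Hoechst was added for 40 min before fluorescence scanning.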
The depositor's hits bear a star; i = inactive; ? = inconclusive; . = no result shown; ! = not confirmed by another sample; [ ] = remark or other dose. Unless noted, calls come from the whole dose curve; as a rule, active = well fitted curve in the direction sought with a large enough effect; inconclusive = small, poorly fitted or top-dose-only effect, or another doubt; inactive = no such curve, though single readings can be large; an effect the other way counts as inactive or inconclusive.

SMILES	DRD3 agonist	MCF10A rereplic	KB-V1 MDR tox	DRD3 antagonist	KB-3-1 tox	SW480 rerep
O=C(O)CN=CC1=C(O)CC(c2ccccc2)CC1=O (stereo not drawn)	-1	-4%	i	17	i	3%
CCn1c(SCC(=O)NCc2ccco2)nnc1-c1cccc(N(C)C)c1	.	.	i	.	i	.
CC(C)(C)NC(=S)N/N=C/c1c(Cl)cccc1Cl	-15	2%	i	2	i	-1%
O=C(c1cc(COc2ccc(F)cc2Cl)on1)N1CCCC(OCc2cccnc2)C1 (stereo not drawn)	7	-4%	9.2µM*	0	i	-7%
Fc1ccc(/C=N/NC(=S)Nc2ccc(Cl)cc2Cl)cc1	-14	10%	?	3	5.2µM*	?
Cc1ccccc1S(=O)(=O)Cc1ccc(C(=O)NCCN2CCN(Cc3ccccc3)CC2)o1	-5	3%	i	-51*	i	-4%
COc1ccc(-c2cnc3c(NC=O)cc(-c4ccccc4)cn23)cc1OC	0	.	1.6µM*	15	1.2µM*	.
CCc1cc2c(=O)c(-c3ccc4c(c3)OCO4)coc2c(CN(C)C)c1O	0	7%	i	5	i	-4%
O=c1c2cc(NC(=S)NCCCN3CCC(Cc4ccccc4)CC3)ccc2nc2n1CCCCC2	-17	2%	?	-94*	23µM*	?
Cc1ccc(NC(=O)N2CCc3c(sc4c3CCCC4)C2c2ccccc2)cc1F (stereo not drawn)	5	.	i	.	i	.
CCOc1ccc(NC(=O)CC2C(=O)N(c3ccccc3)C(=O)N2CCc2ccc(OC)cc2)cc1 (stereo not drawn)	6	.	i	.	i	.
CC(C)C(NC(=O)c1ccccc1)C(=O)N1CCN(C/C=C/c2ccccc2)CC1 (stereo not drawn)	-8	5%	i	?	i	-18%
O=C(CN1N=C(c2ccc(Cl)cc2)CCC1=O)NCc1ccc(F)cc1	-2	.	.	.	.	.
O=C(COc1cccnc1[N+](=O)[O-])Nc1cccc(Br)c1	-5	1%	i	-12	i	-9%
COc1ccc(-c2csc(NC(=O)C3CC(=O)N(c4ccc5c(c4)OCCO5)C3)n2)cc1 (stereo not drawn)	4	22%	21µM*	42	i	.
COc1cccc(NC(=S)N(CCCN2CCCC2)Cc2cccn2Cc2ccc(Cl)cc2)c1	-20	12%	?	?	?	?
CN1CCN(CCCNC(=O)c2cnn(-c3ccccc3)c2-n2cccc2)CC1	-16	.	i	.	i	.
N#Cc1c(N)n(CCc2ccc(F)cc2)c2nc3ccccc3nc12	6	?	i	13	i	15µM*
O=C(NN=Cc1ccc2c(c1)OCO2)C1CC1	-9	-4%	i	1	i	4%
Cc1ccc(NC(=O)Nc2nnc(N(CC(C)C)CC(C)C)s2)cc1Cl	-6	.	.	.	.	.
COc1ccc(N2CCN(c3ncnc4scc(-c5ccccc5)c34)CC2)cc1	31*	?	?	67	?	22%
N#Cc1cn(CCOc2ccc(F)cc2)c2ccccc12	-7	?	i	-17	?	0%
CCc1ccc2oc(-c3ccc(C)c(NC(=O)Cc4ccccc4)c3)nc2c1	-14	.	i	.	i	.
COc1ccc(-c2csc3nc(C)n(-n4cccc4)c(=O)c23)cc1	0	?	i	9	i	-5%
CC(C)(C)C1CCc2c(sc3nc(-c4cc5cc(Cl)ccc5oc4=O)[nH]c(=O)c23)C1 (stereo not drawn)	-11	.	.	.	.	.
SMILES	DRD3 agonist	MCF10A rereplic	KB-V1 MDR tox	DRD3 antagonist	KB-3-1 tox	SW480 rerep
OC(COc1ccc(Cl)cc1)CN1CCN(c2ccccc2)CC1 (stereo not drawn)	-2	-8%	i	-87*	i	-9%
Cc1c(Cl)c([N+](=O)[O-])nn1CCCC(=O)Nc1c(Cl)cccc1Cl	-8	13%	7.3µM*	0	i	-7%
CCO[C@@H]1OC(C(N)=O)=C[C@H](C2CC2)[C@H]1CCCO	-11	0%	?	4	i	-34%[9.22 µM]
CC(=O)NC(CC(=O)NC(C)c1ccc(Cl)cc1Cl)c1ccccc1 (stereo not drawn)	-19	2%	i	-51*	i	-6%
COC(=O)c1ccccc1NC(=O)c1ccc(CN2CC(=O)N3CCCCC3C2=O)cc1 (stereo not drawn)	2	.	.	.	.	.
CCCCOc1ccc(OCCCN2CCOCC2)cc1	87*!	?	?	5	i	-7%
CN(C)S(=O)(=O)c1ccc2c(c1)N(CC(=O)Nc1ccc(F)cc1)C(=O)CS2	-1	.	i	.	i	.
COc1ccc(Cl)cc1NC(=O)CN1Cc2ccccc2C1=O	0	.	5.2µM*	.	?	.
O=C(NCCN1CCCCC1)Nc1cccc(C(F)(F)F)c1	-12	17%	i	-58*	i	-2%
Nc1cc(CN2C(=O)c3ccccc3C2=O)cc(Cl)c1O	31*	?	i	10	i	-40%
Cc1ccccc1-c1nc2sc3c(c2c(=O)n1N)CCCC3	4	16%	?	1	i	1%
COc1ccc(Nc2nc3ccc(Cl)cc3n3nnnc23)cc1OC	8	.	i	.	i	.
CC1CC(C)CN(c2oc(-c3ccco3)nc2C#N)C1 (stereo not drawn)	-2	?	21µM*	1	i	1%
COc1cc2cc(CCCOC(=O)c3cc(OC)c(OC)c(OC)c3)oc(=O)c2cc1OC	55*	10%	?	16	i	-1%
Cc1cc(=O)n(C(C)Cc2ccccc2)n1C(C)Cc1ccccc1 (stereo not drawn)	-4	-4%	?	20	i	0%
C/C(=N\NC(=O)c1cccc(Br)c1)c1ccccn1	-8	2.9µM*	1.5µM*	-53*	?	?
CC(C)NC(=O)c1ccc(-c2ccc(F)c(F)c2)c2ccoc12	8	.	?	18	i	.
CCn1c2ccccc2c(=O)c2ccccc21	3	23µM*	i	13	i	23µM*

Source: PubChem
